Most compounds without a hit are left out; they make up all but 12% or so of the library.
JMJD2A Tudor: blocks the human JMJD2A Tudor domain; AlphaScreen JMJD2A-Tudor / H3K4me3 peptide binding; Potency, µM (doses to about 114 µM), actives largely listed as inhibitors; 390,000 tested, 4.4% active; further: nearly all actives have a fitted effect of over 50% in size
BAZ2B inh: inhibitors of human BAZ2B bromodomain; Potency, µM (titrated, usually from 114 µM), hits mostly inhibitors; AID 504333; 360,000 tested, 4.4% active; AlphaScreen BAZ2B-H3K14Ac peptide displacement; further: nearly all actives have a fitted effect of over 60% in size
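In this displacement format the biotinylated H3(5-23) peptide acetylated at Lys14 serves as ligand at 50 nM, with BAZ2B at 50 nM in PBS pH 7.4 containing 0.01% Tween-20. Donor and acceptor beads are 10 ug/mL final.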
L3MBTL1 inh: inhibitors of human L3MBTL1. Q9Y468. AlphaScreen L3MBTL1–H3K9me1 peptide binding. Potency, µM (titrated, usually from 57.1 µM), hits mostly inhibitors. 230,000 tested, 0.66% active. AID 485360; further: nearly all actives have a fitted effect of over 60% in size
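Displacement of a biotinylated histone H3(1-15) peptide monomethylated at Lys9 (75 nM) from L3MBTL1 (50 nM) was measured by AlphaScreen after a 30 min room-temperature compound incubation; cefsulodin titration served as intraplate control.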
G9a inh: G9a (human) methyltransferase inhibition | Q96KQ7 | G9a H3K9 monomethylation, AlphaScreen, 2 h | Potency, µM (doses to about 102 µM), actives largely listed as inhibitors | 350,000 tested, 8.8% active | AID 504332; further: nearly all actives have a fitted effect of over 75% in size
Target sequence (Q96KQ7 913-1193 limits assumed): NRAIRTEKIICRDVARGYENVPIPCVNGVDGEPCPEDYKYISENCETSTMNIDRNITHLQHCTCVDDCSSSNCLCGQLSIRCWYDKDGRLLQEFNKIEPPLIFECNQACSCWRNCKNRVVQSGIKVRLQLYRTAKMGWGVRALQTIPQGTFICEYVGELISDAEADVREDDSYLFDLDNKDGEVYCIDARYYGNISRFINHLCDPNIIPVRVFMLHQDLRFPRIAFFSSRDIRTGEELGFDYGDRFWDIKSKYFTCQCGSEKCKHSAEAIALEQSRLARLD
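G9a (20 nM) was preincubated 15 min with compound, then reacted 2 h at room temperature with 500 nM biotin-H3K9 peptide and 20 µM SAM. Monomethyl-H3K9 detected by AlphaScreen using anti-H3K9me1 antibody.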
Sfp PPTase inh: blocks B. subtilis Sfp PPTase activity | Biochemical Sfp PPTase activity, qHTS | Potency, µM, usual class: inhibitors | 310,000 tested, 3.5% active | AID 1490;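 further: the enzyme is Sfp with the accession as filed and its product quenches rhodamine fluorescence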
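Reaction rates are the 30-min fluorescence difference (ex 525, em 598 nm) in wells containing 15 nM Sfp, 5 uM rhodamine-CoA and 12.5 uM BHQ-2-YbbR at pH 7.6 with 10 mM MgCl2.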
HP1b binding inh: HP1-beta chromodomain-methylated histone interaction inhibition | P83916 | AlphaScreen HP1-beta / biotin-H3K9me3 peptide binding | Potency, µM (top dose mostly 114 µM), most hits filed as inhibitors | 390,000 tested, 0.56% active | AID 540317; further: nearly all actives have a fitted effect of over 70% in size
Target sequence (P83916 whole entry, looked up): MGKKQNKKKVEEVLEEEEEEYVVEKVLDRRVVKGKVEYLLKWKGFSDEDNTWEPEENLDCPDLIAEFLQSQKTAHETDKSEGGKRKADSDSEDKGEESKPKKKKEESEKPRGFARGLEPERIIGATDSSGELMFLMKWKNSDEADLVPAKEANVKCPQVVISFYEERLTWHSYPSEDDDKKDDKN
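AlphaScreen: HP1-beta (50 nM) preformed 30 min with biotin-H3(1-18)K9me3 peptide (50 nM) in PBS pH 7.4, 0.01% Tween-20. Compound added for 30 min at RT, then streptavidin donor/nickel chelate acceptor beads (10 ug/mL) for 30 min.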
Each line names hits and unclear results; the compound was inactive in the other large screens. The call rests on the fitted dose curve; in most records, active means well fitted curve in the direction sought with a large enough effect; inconclusive means small, poorly fitted or top-dose-only effect, or another doubt; inactive means no such curve, though single readings can be large; an effect the other way counts as inactive or inconclusive.

COC(=O)C1=C(C)N(Cc2ccccc2)C(=NCCc2cccnc2)N[C@H]1c1ccc(Br)cc1	JMJD2A Tudor 28µM, BAZ2B inh 56µM
O=C(c1ccccc1)N1CCN(c2ccc(NCc3ccc4c(c3)OCO4)cc2)CC1	JMJD2A Tudor 50µM, BAZ2B inh 35µM, L3MBTL1 inh inconclusive, G9a inh 5µM, HP1b binding inh 45µM
Oc1ccc(Br)cc1C1C=C(c2ccc3c(c2)OCO3)NC(c2ccc(Br)cc2)N1 (stereo not drawn)	none (no result: BAZ2B inh, L3MBTL1 inh, G9a inh, Sfp PPTase inh)
CCOC(=O)C1CC(CN2C(=O)c3ccccc3C2=O)OC1=O (stereo not drawn)	none (no result: BAZ2B inh, L3MBTL1 inh, G9a inh, Sfp PPTase inh)
COc1ccccc1NCC(O)COc1ccc(C(C)(C)C)cc1 (stereo not drawn)	JMJD2A Tudor 2.8µM, BAZ2B inh 22µM, G9a inh 7.9µM, Sfp PPTase inh inconclusive, HP1b binding inh 20µM
CC1CCCN(S(=O)(=O)c2ccc(CN3C(=O)c4cccnc4C3=O)cc2)C1 (stereo not drawn)	BAZ2B inh inconclusive (no result: L3MBTL1 inh)
COc1ccc(C(=O)N/N=C/c2sc(N3CCOCC3)nc2-c2ccccc2)cc1OC	none
Cc1ccc(-c2nc3nc(C)cc(C)n3c2Nc2ccc3c(c2)OCCO3)cc1	JMJD2A Tudor inconclusive, BAZ2B inh inconclusive, G9a inh inconclusive (no result: L3MBTL1 inh, Sfp PPTase inh)
O=C1C2C3C=CC(C4CC34)C2C(=O)N1/N=C/c1ccc([N+](=O)[O-])o1 (stereo not drawn)	G9a inh inconclusive (no result: L3MBTL1 inh)
N#C/C(=C\c1ccc(-c2ccccc2Cl)o1)C(=O)Nc1nc2ccccc2s1	none
CCOc1ccc(-c2cc(C(F)(F)F)c(C#N)c(SCC(=O)Nc3ccccc3)n2)cc1	none (no result: L3MBTL1 inh, Sfp PPTase inh)
Cc1ccc(CNS(=O)(=O)c2ccc3c(c2)n(C)c(=O)n3C)cc1	none (no result: L3MBTL1 inh)
C#Cc1ccc(CN2CCC(Oc3ccc(C(=O)NCc4ccccn4)cc3)CC2)cc1	none (no result: L3MBTL1 inh, G9a inh)
CC(C)Sc1nc(-c2ccccc2)cc(=O)[nH]1	G9a inh 35.5µM, Sfp PPTase inh inconclusive
CCn1c(SCC(=O)c2ccccc2)nnc1-c1cnccn1	none
C/C=C/C(=O)Nc1cccc(C2=NOC3(C2)C[C@@H](C(N)=O)N(C(=O)c2cc([N+](=O)[O-])cc([N+](=O)[O-])c2C)C3)c1 (stereo partly drawn)	none (no result: L3MBTL1 inh)
Cc1nn(-c2ccccc2)c(Cl)c1/C=N/N1CCN(c2ccccn2)CC1	none
O=C(c1cc(COc2ccc(F)cc2Cl)on1)N1CCN(c2cnccn2)CC1	none (no result: L3MBTL1 inh)
Cc1ccc(S(=O)(=O)c2nc(-c3ccco3)oc2NCC2CCCO2)cc1 (stereo not drawn)	G9a inh 10µM, Sfp PPTase inh inconclusive
O=C(C1=C[C@H](c2csc3ccccc23)C[C@H](OCCCCO)O1)N1CCN(Cc2ccccc2)CC1	JMJD2A Tudor inconclusive, BAZ2B inh 50µM, G9a inh inconclusive, Sfp PPTase inh inconclusive
CC(=O)c1ccc(NC(=S)NCC(c2ccco2)N2CCCC2)cc1 (stereo not drawn)	G9a inh 50µM (no result: L3MBTL1 inh)
CCOC(=O)c1ccc2c(c1)nc(SCC(=O)c1ccco1)n2CC	JMJD2A Tudor inconclusive, G9a inh inconclusive, Sfp PPTase inh 50.1µM
CCC(C)NC(=O)C1(NC(=O)Nc2ccccc2)CCCCC1 (stereo not drawn)	JMJD2A Tudor 18µM, HP1b binding inh inconclusive
CCN(CC)C(=O)CC(c1cc(OC)c(OC)c(OC)c1)c1c(OC)cc(OC)c2c(-c3ccccc3)cc(=O)oc12 (stereo not drawn)	JMJD2A Tudor 56.2µM, BAZ2B inh 50.1µM, G9a inh inconclusive (no result: L3MBTL1 inh)
C=CCNCC#CCOc1ccc(OC)cc1	JMJD2A Tudor 6.3µM, BAZ2B inh inconclusive, G9a inh 10µM, HP1b binding inh inconclusive (no result: L3MBTL1 inh)
Cc1ccccc1-c1ccnc2c(-c3ccc(F)cc3)c(C)nn12	none (no result: L3MBTL1 inh, Sfp PPTase inh)
CC(=O)c1ccc(NC(=O)COC(=O)c2ccccc2N=Nc2ccc(N(C)C)cc2)cc1	JMJD2A Tudor 13µM, BAZ2B inh 5µM, L3MBTL1 inh inconclusive, G9a inh 13µM, HP1b binding inh 32µM
CCN1C(=O)/C(=C\c2cn(CCC#N)nc2-c2ccc(F)cc2)SC1=S	JMJD2A Tudor 22µM, BAZ2B inh 35µM, G9a inh 35µM, Sfp PPTase inh inconclusive, HP1b binding inh inconclusive
COCCn1c(C)cc(C(=O)COC(=O)c2c(C)nn(Cc3ccccc3)c2C)c1C	JMJD2A Tudor inconclusive, BAZ2B inh inconclusive, G9a inh 79µM, HP1b binding inh inconclusive
COC(=O)C1=C(C(=O)OC)[C@@H]2N(C)c3ccc(OC)cc3[C@@]23C[C@@H](C(=O)OC)N(C(=O)c2cc(C)oc2C)C3=N1	JMJD2A Tudor 45µM, HP1b binding inh inconclusive (no result: BAZ2B inh, L3MBTL1 inh, G9a inh)
CCOC(=O)C1=C(c2ccccc2)OC(N)=C(C#N)C1c1cccs1 (stereo not drawn)	BAZ2B inh inconclusive, G9a inh inconclusive, Sfp PPTase inh inconclusive
CN1CCN(S(=O)(=O)c2cccc(C(=O)Nc3cc(C(F)(F)F)ccc3N3CCCC3)c2)CC1	G9a inh 50µM (no result: Sfp PPTase inh)
Nn1c(SCC(=O)N2CCCC2=O)nnc1-c1cccs1	none (no result: Sfp PPTase inh)
CCOc1ccc(N/C=C/C(=O)c2ccc(OC)c(OC)c2)cc1	none
CC(=O)N1CCN(S(=O)(=O)c2cccc(C(=O)Nc3ccccc3N3CCCC3)c2)CC1	none (no result: Sfp PPTase inh)
C/C(CC(=O)Nc1cc(Cl)ccc1Cl)=N\NC(N)=S	Sfp PPTase inh 35.5µM
O=C(c1cccc(Cl)c1)N(Cc1cccc(F)c1)C1CCS(=O)(=O)C1 (stereo not drawn)	none (no result: L3MBTL1 inh, Sfp PPTase inh)
O=[N+]([O-])c1ccc(C=Nc2ccc(Cl)c([N+](=O)[O-])c2)s1	BAZ2B inh inconclusive, L3MBTL1 inh inconclusive (no result: JMJD2A Tudor, HP1b binding inh)
CC[C@H](C)[C@H](NC(=O)[C@H](Cc1ccc(O)cc1)NC(=O)[C@H](Cc1cnc[nH]1)NC(=O)[C@H](CCCNC(=N)N)NC(=O)[C@H](CC(C)C)NC(=O)[C@H](C)NC(=O)[C@H](CO)NC(=O)[C@H](Cc1ccc(O)cc1)NC(=O)[C@H](Cc1ccc(O)cc1)NC(=O)[C@H](CCCNC(=N)N)NC(=O)[C@H](C)NC(=O)[C@H](CCSC)NC(=O)[C@H](CC(=O)O)NC(=O)[C@H](CCC(=O)O)NC(=O)[C@H](C)NC(=O)[C@@H]1CCCN1C(=O)[C@H](C)NC(=O)[C@H](CC(=O)O)NC(=O)[C@H](CCC(=O)O)NC(=O)CNC(=O)[C@@H]1CCCN1C(=O)[C@H](CC(N)=O)NC(=O)[C@H](CC(=O)O)NC(=O)[C@@H]1CCCN1C(=O)[C@H](CCCCN)NC(=O)[C@H](CO)NC(=O)[C@@H]1CCCN1C(=O)[C@@H](N)Cc1ccc(O)cc1)C(=O)N[C@@H](CC(N)=O)C(=O)N[C@@H](CC(C)C)C(=O)N[C@@H](CC(C)C)C(=O)N[C@H](C(=O)N[C@@H](CCCNC(=N)N)C(=O)N1CCC[C@H]1C(=O)N[C@@H](CCCNC(=N)N)C(=O)N[C@@H](Cc1ccc(O)cc1)C(N)=O)[C@@H](C)O	none (no result: JMJD2A Tudor, BAZ2B inh, L3MBTL1 inh, G9a inh, HP1b binding inh)
Cc1ccc(NC(=S)N(C)N)cc1Cl	BAZ2B inh inconclusive, G9a inh 31.6µM
O=C(Nc1ccc2cn[nH]c2c1)c1c(Cl)cccc1Cl	JMJD2A Tudor inconclusive, BAZ2B inh 50µM, G9a inh 1.8µM, Sfp PPTase inh 40µM
CN(C)C(CNc1ccc(S(C)(=O)=O)cc1[N+](=O)[O-])c1ccccc1 (stereo not drawn)	BAZ2B inh inconclusive (no result: L3MBTL1 inh)
COc1ccc(N(C)S(=O)(=O)c2ccc3c(c2)NC(=O)CO3)c(OC)c1	none (no result: L3MBTL1 inh, G9a inh)
Cc1cc(C(=O)CCl)c(C)n1CCc1ccccc1	JMJD2A Tudor 45µM, G9a inh 50µM, Sfp PPTase inh 20µM, HP1b binding inh inconclusive
Cc1cc(C)nc(NC(=S)Nc2ccccc2)n1	none
CCOc1ccccc1Nc1sc(C(=O)c2ccc(Cl)cc2)c(N)c1C#N	none (no result: L3MBTL1 inh, Sfp PPTase inh)
CCOC(=O)C1CCN(C(=O)c2cc3ccc4ccc(C)[nH]c4c3n2)CC1	G9a inh 14.1µM (no result: L3MBTL1 inh, Sfp PPTase inh)
Cc1ccc(N=Cc2ccc(O)cc2O)cc1F	G9a inh 10µM
CCN(CC)S(=O)(=O)c1ccc(C)c(NC(=S)N2CCN(c3ccccn3)CC2)c1	G9a inh 31.6µM, Sfp PPTase inh inconclusive (no result: L3MBTL1 inh)
CC(C)c1nc(SCC(=O)N2CCCc3ccccc32)c2c(=O)n(C)c(=O)n(C)c2n1	Sfp PPTase inh 45µM
CC(=O)OCC1=C(C(=O)O)N2C(=O)C(NC(=O)CCn3nc(C)c(Cl)c3C)C2SC1 (stereo not drawn)	G9a inh inconclusive, Sfp PPTase inh inconclusive (no result: L3MBTL1 inh)
